Only a sample is shown.
aSyn UTR act: Activators working through SNCA 5'UTR binding (MLPCN) | 300,000 tested, 7.1% active | activity score, % (tested at 7.5 µM), hits read low | alpha-synuclein 5'UTR reporter, activators screen | AID 1814; in the data active = activity score below about -60%
An asterisk follows results filed as active.

SMILES | aSyn UTR act
CN(c1cccc(NC(=O)COc2ccccc2)c1)S(C)(=O)=O | -113*
Brc1ccc(C2=NC(Cc3ccccc3)CO2)cc1 (stereo unspecified) | -176*
O=C(Nc1ccc(F)cc1)c1ccc2snnc2c1 | -92*
CC(C)COc1ccc(C(=O)Nc2ccc(SC(F)F)cc2)cc1 | -90*
CCOC(=O)c1sc(NC(=O)Nc2cccc(Cl)c2)cc1C | -110*
COc1ccc(C(C)NCCC(c2ccc(OC(C)C)cc2)c2ccccc2OC)cc1 (stereo unspecified) | 93
Cc1cccc2cc(C#N)c(SCC(=O)N3CC(=O)Nc4ccccc43)nc12 | 110
CC(C)CC(=O)NC(=S)Nc1ccc(Cl)cn1 | -68*
CS(=O)c1ccccc1-c1nc(-c2ccc(Cl)cc2)no1 (stereo unspecified) | -143*
CCOC(=O)c1ccc(N/C=C/C(=O)c2ccco2)cc1 | -85*
c1ccc(CN=C2NN=C(c3ccccc3)CS2)cc1 | -182*
COc1cc(/C=C2/CC/C(=C/c3ccc(O)c(OC)c3)C2=O)ccc1O | -71*
Cc1onc(-c2ccccc2Cl)c1C(=O)Nc1nc2c(s1)CCCC2 | -121*
C=CCNc1oc(/C=C/c2ccccc2)nc1C#N | -152*
Cc1cccc(Cc2nnc(CCC(=O)N(CC3CC3)CC3CCCO3)o2)c1 (stereo unspecified) | -112*
Cc1cc(C(=O)Nc2sc3c(c2C#N)CCC3)no1 | -107*
Cc1ccc(-c2cc(N)nc(-c3ccccc3)c2)cc1 | -87*
COc1ccc(OCc2cc(C(=O)N3CCC(OC)CC3)no2)c2ccccc12 | -69*
COc1cc(/C=N/NC(=S)NC2CC3CC2C2C=CCC32)ccc1O (stereo unspecified) | -116*
Cc1cccc(C(=O)NCC(=O)OCC(=O)c2cc(C)n(CC3CCCO3)c2C)c1 (stereo unspecified) | -102*
S=C(N/N=C/c1ccc(Cl)c(Cl)c1)Nc1ccccc1Cl | -81*
N/C(Cc1nc(-c2ccc(Cl)cc2)cs1)=N/O | -67*
COc1ccc(-c2csc(-c3ccc(O)cc3)n2)cc1 | -215*
COc1ccc2nc(N3CCC(C)CC3)c(C#N)cc2c1 | -175*
C(=N\Nc1nc(-c2ccccc2)cs1)/c1cccs1 | -233*
SMILES | aSyn UTR act
CC(=O)c1sc(N/N=C2\CC3CC2C(C)C3(C)C)nc1C (stereo unspecified) | -101*
Cc1ccc(O)c(C=Nc2cc(C)ccc2O)c1 | -92*
Oc1ccc(Br)cc1-c1cc(-c2ccccc2F)[nH]n1 | -74*
CCN=c1scc(-c2ccco2)n1/N=C/c1ccc(O)cc1 | -173*
CCOC(=O)c1cccc(NC(=O)c2cnc3ccccc3n2)c1 | -106*
O=C(Nc1ccc(F)cc1)NC1CCCCCCC1 | -96*
CCc1ccc(OCC(=O)Nc2ccc(-c3nc4ccccc4o3)c(O)c2)cc1 | -97*
COc1ccc(NC(=O)c2ccc3[nH]c(C)c(C)c3c2)cc1 | -101*
COc1ccc(-c2csc(Nc3ncccn3)n2)cc1C | -76*
O=C(NCCCc1ccccc1)c1ccc([N+](=O)[O-])cc1Cl | -83*
CCCCN1C(=O)Cc2c1nc(N)c1c(N)nc(N(CCC)CCC)c(C#N)c21 | 55
CCCc1cc(C(=O)NC2CCCC2)no1 | -94*
CN(C)c1ccc(N=Nc2ccc(S(N)(=O)=O)cc2)cc1 | -96*
Cc1[nH]c2ccccc2c1-c1nc2ccccc2[nH]1 | -78*
Cc1nc(-c2ccccc2)nc2[nH]ccc(=O)c12 | -101*
Cc1ccc(-c2nc(C(Cl)Cl)c3ccccc3n2)cc1 | 93
CCn1nc(C)c(C(=O)Nc2cc(Oc3cc(C)cc(C)c3)cc([N+](=O)[O-])c2)c1C | 50
COc1ccccc1-c1noc(-c2ccco2)n1 | -129*
C/C(N)=C(/C#N)C(=O)COC(=O)c1cc(C)n(-c2ccc(F)cc2)c1C | -109*
Cc1ccc(-c2cnc(-c3ccncc3)o2)cc1 | -157*
O=C(COc1ccccc1F)N/N=C1\CCCc2ccccc21 | -162*
CCc1nonc1NC(=O)c1oc2cc(C)c(C)cc2c1C | -127*
CCC(=O)N1CCC(c2ccc(OC)cc2)=N1 | -75*
N#C/C(=C\c1ccco1)c1nc2ccccc2s1 | -309*
N#C/C(=C\c1cccnc1)c1nc2c(s1)CCCC2 | -141*
SMILES | aSyn UTR act
Cc1nc(NC(=O)C2CC2)sc1C(=O)Nc1ccccc1Cl | -164*
CCOC(=O)CNC(=O)CSc1nnc(NC(=O)c2ccc(C)cc2)s1 | 74
CN(C)CCCN(C(=O)c1ccc2c(c1)OCCO2)c1nc2ccc(Cl)cc2s1 | -133*
O=C(N/N=C/c1ccc(OC(=O)c2ccccc2Br)cc1)c1ccccn1 | -90*
CCC(C)Nc1nc(N)c([N+](=O)[O-])c(Nc2ccccc2OC)n1 (stereo unspecified) | 60
CNc1nc(-c2ccc([N+](=O)[O-])cc2)cs1 | -135*
c1ccc(-c2nc(-c3ccncc3)no2)cc1 | -141*
Cc1cccc(/C(N)=N/OC(=O)Cc2cccs2)c1 | -141*
COc1ccc(OC)c(Nc2c3c(nc4ccccc24)CCC3)c1 | 106
Cc1nc2c(-c3ccc(F)cc3)cnn2c(N)c1-c1ccc(F)cc1 | -150*
COC(=O)c1ccc(NC(=O)c2ccc3nc(C)sc3c2)cc1 | -180*
Cc1ccc(N=Nc2c(C)[nH]n(-c3ccccc3)c2=O)c(C)c1 | -78*
CC(C)(C)C1CCc2c(C(=O)N/N=C/c3cccs3)csc2C1 (stereo unspecified) | -97*
CC(C)(C)c1ccc(C(=O)NCC(=O)OCC(=O)Nc2nc(-c3ccc(F)cc3)cs2)cc1 | -175*
CN(C)CCC(=O)C(Cc1ccccc1)c1ccccc1 (stereo unspecified) | 99
Cc1nc(-c2noc(-c3ccccc3Cl)n2)c(C(F)(F)F)o1 | -142*
Cc1ccc(NS(=O)(=O)c2ccc(-c3cnc(C4CC4)o3)cc2)c(C)c1 | 77
c1ccc(Oc2cc(-c3ccccc3)ncn2)cc1 | -124*
COCCNC(=O)CSc1nc(-c2ccccc2)cs1 | -73*
O=C(/C(C=Nc1ccc(F)cc1)=C(/O)c1ccco1)C(F)(F)F | -113*
COc1ccc(NC(=O)CCC(=O)N/N=C/c2ccc([N+](=O)[O-])s2)cc1 | -79*
CCCCN(Cc1ccccc1)c1ncnc2nc[nH]c12 | -63*
COc1ccc(NC2=C3CC(C)CC=C3N(c3ccc(OC)cc3)C2=O)cc1 (stereo unspecified) | -84*
O=C(c1ccccc1)c1cc2cc(Cl)ccc2[nH]1 | -169*
O=C(Nc1ccccc1)N1CCc2ccccc2C1 | -126*
SMILES | aSyn UTR act
O=C(Nc1ccc2nn(-c3ccc(F)cc3)nc2c1)c1cccnc1 | -94*
Cc1cc(C2=NNC(=Nc3ccccc3)SC2)c(C)n1C | -80*
Cc1ccc(OCC(=O)Nc2ccc(F)cc2)c([N+](=O)[O-])n1 | -167*
O=C(NCCc1c[nH]c2ccccc12)c1ccccc1 | -107*
Cc1ccc(Oc2cc(C)nc(-c3ccccc3O)n2)cc1 | -69*
CC(C)c1ccc2oc(-c3ccc(NC(=O)c4ncn[nH]4)cc3)nc2c1 | -80*
COc1cccc2[nH]c3c(N4CCCC(C)C4)ncnc3c12 (stereo unspecified) | -143*
O=C1C(=O)c2ccc(-c3ccccc3)cc2-c2ccccc21 | 119
c1cc2c(cc1-c1csc(NNC3=NCCCCC3)n1)OCCO2 | -70*
Cc1cccc(NC(=O)c2cc(=O)c3ccccc3o2)n1 | -132*
O=C1c2ccccc2C(=O)N1CCOc1ccccc1Cl | -105*

Bioassay records deposited in PubChem by Broad Institute.
